# Sfp PPTase inh = inhibitors of Bacillus subtilis Sfp phosphopantetheinyl transferase; Q9F4F7; Biochemical Sfp PPTase activity, qHTS; Potency, µM, without a hit: largest response in the series, negative = inhibition, actives largely listed as inhibitors; 3.5% of 310,000 active;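 note: the enzyme is Sfp with the accession as filed and its product quenches rhodamine fluorescence; potency is the fitted concentration of half-maximal effect; 0% = enzyme reaction without inhibitor and -100% = no enzyme wells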
#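 After 15 min at room temperature with compound, 15 nM Sfp received 5 uM rhodamine-CoA plus 12.5 uM BHQ-2-ybbR (50 mM Hepes pH 7.6, 10 mM MgCl2). Rate came from the fluorescence difference over 30 min, ex 525/em 598 nm.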
# Tau ThT inhib = tau fibrillization inhibition (ThT binding); P10636; recombinant tau K18 P301L, heparin-induced fibrillization, ThT fluorescence; Potency, µM (series often up to 57.4 µM), for inactives: at the top dose activity, negative = inhibition, usual class: inhibitors; 2.1% of 270,000 active; AID 1460; note: potency is the fitted concentration of half-maximal effect; nearly all actives have a fitted effect of over 55% in size
# Target sequence (P10636 561-689 P618L limits assumed): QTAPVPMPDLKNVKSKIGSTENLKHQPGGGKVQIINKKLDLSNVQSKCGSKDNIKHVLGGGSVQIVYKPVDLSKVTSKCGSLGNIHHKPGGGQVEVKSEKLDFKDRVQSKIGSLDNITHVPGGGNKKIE
#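 ThT emission at 510 nm, taken 1 hr after adding 30 uM dye, quantifies aggregates formed when 20 uM heparin acts on human tau K18 P301L for 6 hr at 37 C.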
# Tau FP inhib = inhibitors of human tau fibril formation | P10636 | K18 P301L tau heparin fibrillization, Alexa594 FP, 6 h | Potency, µM (top dose mostly 57.7 µM), inactives show at the highest dose activity, negative = inhibition, actives largely listed as inhibitors | 0.39% of 280,000 active; note: potency is the fitted concentration of half-maximal effect; nearly all actives have a fitted effect of over 55% in size
#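 FP of Alexa 594-tau after heparin (20 uM) induction. Substrate: human K18 P301L, 15 uM unlabeled, 0.24 uM labeled. Buffer 100 mM sodium acetate pH 7. 6 hr, 37 C.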
# FBPA coupling cs = counter-screen for Giardia aldolase inhibitors: coupling enzyme system | 0.67% of 290,000 active | coupling enzyme system counterscreen, AmpLite Red fluorescence | activity change, negative = inhibition, % at 58.2 µM, hits read low; in the data active = activity change below about -30%
#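 Activity here indicates interference with the coupling reaction, not aldolase inhibition. Compounds at 57.5 uM final met coupling enzymes for 10 min at RT; substrate and AmpLite Red detection followed, with a 525/598 nm fluorescence read after 20 min.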
# Tau fluor cs = counter-screen for tau fibril formation inhibitors. tau K18 P301L Alexa594 fluorescence, heparin fibrillization. Potency, µM (top dose mostly 57.7 µM), for the others: at the top dose activity change, negative = decrease. 0.93% of 280,000 active; note: potency is the fitted concentration of half-maximal effect; nearly all actives have a fitted effect of over 55% in size
#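 Human tau K18 P301L (15 uM unlabeled, 0.24 uM Alexa 594-labeled) in 100 mM sodium acetate pH 7 with 20 uM heparin, 6 hr at 37 C. ThT 30 uM added, 1 hr ambient; Alexa 594 FP and total fluorescence read at 555/632 nm.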
# Active calls of the source: *; u = inconclusive; x = no result given; [ ] = another dose, or the depositor's remark. In the library only some 5.2% were active in any assay of this set; here they are far more common. Unless noted, calls come from the whole dose curve; as a rule, active = well fitted curve in the direction sought with a large enough effect; inconclusive = small, poorly fitted or top-dose-only effect, or another doubt; inactive = no such curve, though single readings can be large; an effect the other way counts as inactive or inconclusive. Unless noted, % is set by controls: 0 for no effect and ±100 for the full control effect.
SMILES,Sfp PPTase inh,Tau ThT inhib,Tau FP inhib,FBPA coupling cs,Tau fluor cs
O=c1oc2cc(O)ccc2s1,-27.3%,u,u,0.9,-25.7%
O=C(Cc1csc(N2CCOCC2)n1)N/N=C/c1ccc(O)c(O)c1O,10µM*,15.8µM*,31.6µM*,-60.8*,u
Cc1c(CCC(=O)NCc2cccc(Cl)c2)c(=O)oc2c(C)c(O)ccc12,x,3.6%,-15.3%,x,0.0%
Cc1ccc(C(=O)NNC(=S)Nc2cccc(Cl)c2Cl)cc1[N+](=O)[O-],-9.8%,25.1µM*,7.4%,6.1,u
CCOc1ccccc1CNC(=O)c1ccc2nc(N3CCC(C)CC3)sc2c1,x,u,2.5%,x,-23.9%
O=C(NN1C(=O)CSC1=S)c1cccnc1,56.2µM*,x,-3.6%,-3.3,-7.6%
O=C(CSc1nnc(-c2ccncc2)n1Cc1ccco1)Nc1ccccc1Cl,44.7µM*,-7.5%,3.8%,7.3,-2.2%
CCCCCn1c(SCCN2CCOCC2)nc2c1c(=O)[nH]c(=O)n2C,50.1µM*,-7.6%,-12.7%,2.2,-10.0%
COc1ccc(CNC(=O)CCc2c(C)nc3c(c(C)nn3-c3ccccc3)c2C)cc1,x,5.0%,-3.2%,x,-9.7%
COC(=O)CCCC1=CC2=CC(=O)C(C)(OC(=O)c3cccs3)C(=O)C2=CN1c1ccc(OC)cc1 (stereo not drawn),-2.8%,10µM*,u,-19.3,-10.5%[11.6 µM]
Cc1ccc(NC(=O)Cn2ccn(-c3ccc(F)c(F)c3)c(=O)c2=O)cc1C,x,u,8.2%,x,3.1%
CC(=O)Nc1ccc(OCCOc2ccc(NC(C)=O)cc2)cc1,6.1%,x,x,3.1,x
Cc1sc2nc(-c3ccncc3)[nH]c(=O)c2c1-c1ccccc1,8.9%,-10.7%,-2.5%,4.2,-3.1%
CN(C)CCCNc1cc(N2CCN(C3CCCCC3)CC2)c2noc3c2c1C(=O)c1ccccc1-3,x,3.55µM*,u,x,u
Cn1cc(S(=O)(=O)N2CCCCCC2)cc1C(=O)N1CCN(c2cccc(C(F)(F)F)c2)CC1,x,0.0%,12.5%,x,-1.7%
Cc1ccc(/C=C/C(=O)Nn2cnnc2)cc1,19.6%,14.1µM*,u,1.7,-15.0%
O=C(C1=C[C@@H]2[C@H]3C(=O)N(c4ccc(Cl)cc4)C(=O)[C@H]3[C@@H](C(=O)c3ccc(Cl)cc3)N2C=C1)c1ccccc1,-3.0%,14.1µM*,-19.4%,-1.2,u
Cc1cccc(OCc2n(CC(=O)OC3CC(C)CCC3C(C)C)c3ccccc3[n+]2C)c1 (stereo not drawn),25.1µM*,u,-2.9%,1.1,-20.2%
COc1ccc(N2C(=O)CC(NNc3ncc(Cl)cc3Cl)C2=O)cc1 (stereo not drawn),50.1µM*,u,-3.5%,3.0,-15.5%
CC(=O)Nc1ccc(/C=N/Nc2nc3ccccc3[nH]2)cc1,10µM*,u,11.6%,0.6,1.2%
OCC1=CC[N+]2(Cc3ccccc3)CCC(O)[C@@H]12 (stereo partly drawn),26.6%,-12.2%,-0.6%,-0.6,-12.5%
N#CC(C#N)=C1NC2(CCCCC2)Cc2ccccc21,26.7%,-2.9%,-4.4%,12.1,-9.8%
CCOC(=O)CNC(=O)CSc1nc(N)cc(N)n1,18.2%,6.8%,2.0%,-0.4,6.7%
CC(C)C(=O)Nc1nnc(S(=O)(=O)N(C)Cc2ccc(F)cc2)s1,x,6.5%,-1.5%,x,0.4%
Cc1ccc(N=c2c([N+](=O)[O-])nn(-c3ccc(Cl)cc3)n2O)cc1C,u,12.6µM*,-3.3%,1.6,u
CS(=O)(=O)Nc1cccc(-c2cncnc2NCc2ccccc2)c1,-15.0%,x,x,3.2,x
Cc1ccc(C)c(Cn2c(=O)n(CCc3ccccc3)c(=O)c3c(C)c(C)sc32)c1,x,5.8%,-0.2%,x,9.8%
COc1ccc(/C=C/C=C2\NC(=S)NC2=O)cc1,16.4%,2µM*,10.7%,6.2,-10.9%
CCCN1C(=O)/C(=C/c2ccncc2)SC1=S,56.2µM*,7.6%,3.3%,0.8,8.9%

# Screening data: PubChem, National Center for Advancing Translational Sciences (NCATS)
